Screening data as filed in PubChem BioAssay.
Bcl-xL primary: Bcl-xL (human) inhibition; GST-Bcl-xL / FITC-Bim BH3 peptide fluorescence polarization; Q07817; AID 2129; inhibition, % at 10.9 µM; 320,000 tested, 0.7% active;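 active = inhibition above the mean of all tested compounds plus 3 SD, cutoff set per campaign, cut at about 30% in these data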;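 note: 0% = DMSO wells and 100% = unlabeled Bim-BH3 peptide competitor; inhibitors lower millipolarization by displacing the labeled peptide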
E coli Lon inh: inhibits E. coli Lon protease; P0A9M0; purified E. coli Lon protease, fluorescence polarization; inhibition, % at 7.94 µM; 360,000 tested, 0.42% active; AID 602123; in the data active = inhibition above about 13%, passing the limit was not always enough;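 note: 0% = enzyme with probe and DMSO and 100% = no enzyme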
EBV gp42 block: blocks Epstein-Barr virus glycoprotein 42 binding; Q1HVG2; Fluorescence polarization binding assay, mP read-out; inhibition, % (tested at 21.74 µM); 220,000 tested, 0.42% active; AID 1085; in the data active = inhibition above about 50%
MEX-5 binding: C. elegans MEX-5 TCR-2 RNA binding activity. Q9XUB2. activity score (negative = inhibition of binding), % at 10 µM. MEX-5/FITC-TCR2 RNA binding, fluorescence polarization; stronger effect = lower value. 300,000 tested, 0.38% active;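 active = inhibition past about -25% in most replicates, and total fluorescence under double the plate's negative control median, limit read from the data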;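 note: 0% = DMSO and -100% = 5 µM competing unlabeled TCR2 RNA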
GLD-1 TGE inh: GLD-1-TGE RNA interaction inhibition (C. elegans). inhibition, % at 5.96 µM. purified GLD-1 + fluorescein TGE RNA, fluorescence polarization. 320,000 tested, 0.44% active;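 active = percent inhibition above a per-plate cutoff, the plate mean of test compounds plus 3 SD, cut at about 30% in these data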;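 note: 0% = DMSO wells with GLD-1 and probe and 100% = wells lacking GLD-1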
Target sequence (Q17339 whole entry, looked up): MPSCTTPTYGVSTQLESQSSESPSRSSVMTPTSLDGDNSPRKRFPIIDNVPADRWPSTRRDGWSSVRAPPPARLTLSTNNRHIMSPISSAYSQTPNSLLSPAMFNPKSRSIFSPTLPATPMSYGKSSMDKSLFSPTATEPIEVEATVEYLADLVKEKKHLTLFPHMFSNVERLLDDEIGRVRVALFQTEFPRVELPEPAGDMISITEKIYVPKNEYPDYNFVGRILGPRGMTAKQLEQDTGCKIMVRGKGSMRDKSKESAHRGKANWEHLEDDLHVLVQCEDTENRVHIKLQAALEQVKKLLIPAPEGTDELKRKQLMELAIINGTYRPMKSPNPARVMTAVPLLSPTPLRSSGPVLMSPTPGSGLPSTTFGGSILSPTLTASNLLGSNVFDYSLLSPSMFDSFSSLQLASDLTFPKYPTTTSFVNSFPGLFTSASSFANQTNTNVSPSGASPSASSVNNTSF
MCL1-BIM inh: inhibitors of human MCL1 binding to BIM-BH3 peptide | Q07820 | GST-MCL1 / FITC-Bim-BH3 fluorescence polarization | inhibition, % at 10.9 µM | 320,000 tested, 0.68% active;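 active = inhibition above the mean inhibition of all tested compounds plus 3 SD, set per campaign, cut at about 40% in these data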;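 note: 0% = DMSO wells and 100% = unlabeled Bim-BH3 peptide control; higher means more loss of mP so more displacement of Bim peptide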
* hit, by the source's call. This is a sample that favours compounds with a hit; in the whole collection about 1.5% have one here.

`CCN1/C(=C\C(=S)Nc2ccccc2)Sc2ccccc21` gave Bcl-xL primary 15, E coli Lon inh -3, EBV gp42 block 10, MEX-5 binding 0, GLD-1 TGE inh -15 and MCL1-BIM inh 17.
`O=C(C1=NN(c2ccccc2)C2C(=O)N(c3cccc(Cl)c3)C(=O)C12)c1ccccc1` (stereo unspecified) gave Bcl-xL primary 32*, E coli Lon inh -40, EBV gp42 block 74*, GLD-1 TGE inh 5 and MCL1-BIM inh 14.
Cc1ccc(C2NC(=O)c3c(sc4c3CCN(C)C4)N2)o1 (stereo unspecified) was read as Bcl-xL primary 40*, E coli Lon inh -4, EBV gp42 block -5, MEX-5 binding -10, GLD-1 TGE inh 5 and MCL1-BIM inh 37.
`Cn1c(SCC(=O)Nc2ccc3nc(SCC(=O)N4CCCC4)sc3c2)nnc1-c1ccc(N)cc1` gave E coli Lon inh 1 and EBV gp42 block 88*.
`COc1ccc(NC(=O)CN2CCC(NC(=O)C3CCCCC3)CC2)c([N+](=O)[O-])c1` gave Bcl-xL primary 3, E coli Lon inh -4, EBV gp42 block -8, MEX-5 binding -92*, GLD-1 TGE inh -1 and MCL1-BIM inh 3.
For Oc1cccc(/C=N/N=C/c2cccc(O)c2O)c1O the results were Bcl-xL primary 4, E coli Lon inh -4, MEX-5 binding -37*, GLD-1 TGE inh -1 and MCL1-BIM inh 19.
Screening COc1cc(C(C(=O)Nc2c(C)cccc2C)N(C)C(=O)c2ccc(-n3cnnn3)cc2)ccc1O (stereo unspecified) returned Bcl-xL primary 6, E coli Lon inh -15, EBV gp42 block -17, MEX-5 binding -3, GLD-1 TGE inh 0 and MCL1-BIM inh 7.
Screening CN1C(=O)C(=C2CCCCCC2)SC1=S returned Bcl-xL primary -2, E coli Lon inh 10, EBV gp42 block -23, MEX-5 binding 4, GLD-1 TGE inh 4 and MCL1-BIM inh 9.
For CCC1=[N+](C)CCn2c(C)ccc21 the results were Bcl-xL primary -11, E coli Lon inh 3, EBV gp42 block -29, MEX-5 binding 0, GLD-1 TGE inh -10 and MCL1-BIM inh -18.
For Cc1cccc(NC(=O)c2ccc(S(=O)(=O)N3CCCC3)cc2)c1C the results were Bcl-xL primary 3, E coli Lon inh 1, MEX-5 binding 0, GLD-1 TGE inh 0 and MCL1-BIM inh 11.
`Cc1cc(C(=O)NNC(=O)/C=C/c2ccc(F)cc2)c(C)o1` gave Bcl-xL primary 5, E coli Lon inh 4, MEX-5 binding 3, GLD-1 TGE inh -1 and MCL1-BIM inh 2.
For COc1ccccc1OC(=O)Nc1ccc(Cl)cc1 the results were Bcl-xL primary 48*, E coli Lon inh -4, MEX-5 binding 0, GLD-1 TGE inh 11 and MCL1-BIM inh 47*.
`O=C(CNS(=O)(=O)c1ccc([N+](=O)[O-])cc1)N/N=C\c1ccc(O)cc1` gave Bcl-xL primary 6, E coli Lon inh 6, MEX-5 binding 0, GLD-1 TGE inh -3 and MCL1-BIM inh 10.
CCN1CCc2c(sc(NC(=O)c3ccc4ccccc4c3)c2C(N)=O)C1 was read as Bcl-xL primary -33, E coli Lon inh -160, MEX-5 binding -46*, GLD-1 TGE inh -82 and MCL1-BIM inh -53.
`C=C1[C@@H](OC(C)=O)C=C[C@@]2(C)C=CC(=O)[C@@](C)(OC(C)=O)[C@@H]2[C@@H](OC(C)=O)[C@]2(O)[C@@H](C)C(=O)O[C@H]2[C@H]1Cl` gave E coli Lon inh -3.
Cc1ccc(-c2cc(C(F)(F)F)c(C#N)c(=O)[nH]2)cc1 was read as Bcl-xL primary 5, E coli Lon inh 0, EBV gp42 block -2, MEX-5 binding 0, GLD-1 TGE inh 3 and MCL1-BIM inh 20.
For O=C(Cc1nc2ccccc2[nH]c1=O)c1ccccc1 the results were E coli Lon inh -13, EBV gp42 block 52* and MEX-5 binding -61*.
`COc1ccccc1CC(=O)NCc1csc(-c2cccs2)n1` gave Bcl-xL primary 8, E coli Lon inh -4, EBV gp42 block -3, MEX-5 binding 2, GLD-1 TGE inh 4 and MCL1-BIM inh 4.
